# NPC1 prom act: NPC1 promoter activation. Huh7 NPC1 promoter luciferase reporter, 24 h. Potency, µM (highest dose often 9.22 µM), without a hit: at the highest dose activation, actives largely listed as activators. 2.4% of 320,000 active; further: % of control where 0% means no effect; nearly all actives have a fitted effect of over 60% in size
#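 In 1536-well qHTS, Huh7 cells harboring an NPC1 promoter–luciferase construct received compound for 24 h; activation was quantified by luminescence following luciferase reagent addition.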
# ELG1 genotox: induces genotoxicity in HEK293T cells with luciferase-tagged ELG1. AID 504466. HEK293T ELG1-luciferase reporter, luminescence, 16 h. 1.3% of 330,000 active. Potency, µM (titrated, usually from 46 µM), inactives show top-dose activity change, positive = activation, hits mostly activators; further: % of control where 0% means no effect; nearly all actives have a fitted effect of over 60% in size
#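 Luminescence read-out: rising ELG1-luciferase signal, reflecting elevated ELG1 protein under genetic stress, flags genotoxic compounds. Cells were treated for 16 hr at 37 °C before ONE-Glo detection.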
# Luc counter: Kinase-Glo luciferase inhibition (counter-screen). Q27757. Kinase-Glo luciferase, ATP luminescence, 8 min. 0.28% of 200,000 active. Potency, µM (highest dose often 38.3 µM), for inactives: at the highest dose activity change, negative = inhibition, most hits filed as inhibitors. AID 1379; further: on the % scale 0 is the no-effect control and ±100 the full control effect; nearly all actives have a fitted effect of over 60% in size
#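 Compound is pinned into ATP-containing buffer (10 uM ATP, imidazole pH 7.2, 7 mM MgCl2). Kinase-Glo luciferase reagent is then added. Light output is recorded following an 8-min room-temperature incubation.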
# FLuc modulator: inhibits or activates purified firefly luciferase, miR-21 counter-screen | P08659 | AID 588342 | purified FLuc, Km substrates, luminescence inhibition | 6.9% of 360,000 active | Potency, µM (series often up to 57.5 µM), for the others: at the top dose activity change, negative = inhibition, hits mostly inhibitors;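 further: plate controls were vehicle for no effect and reference inhibitor for full effect; nearly all actives have a fitted effect of over 55% in size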
# Target sequence (P08659 whole entry, looked up): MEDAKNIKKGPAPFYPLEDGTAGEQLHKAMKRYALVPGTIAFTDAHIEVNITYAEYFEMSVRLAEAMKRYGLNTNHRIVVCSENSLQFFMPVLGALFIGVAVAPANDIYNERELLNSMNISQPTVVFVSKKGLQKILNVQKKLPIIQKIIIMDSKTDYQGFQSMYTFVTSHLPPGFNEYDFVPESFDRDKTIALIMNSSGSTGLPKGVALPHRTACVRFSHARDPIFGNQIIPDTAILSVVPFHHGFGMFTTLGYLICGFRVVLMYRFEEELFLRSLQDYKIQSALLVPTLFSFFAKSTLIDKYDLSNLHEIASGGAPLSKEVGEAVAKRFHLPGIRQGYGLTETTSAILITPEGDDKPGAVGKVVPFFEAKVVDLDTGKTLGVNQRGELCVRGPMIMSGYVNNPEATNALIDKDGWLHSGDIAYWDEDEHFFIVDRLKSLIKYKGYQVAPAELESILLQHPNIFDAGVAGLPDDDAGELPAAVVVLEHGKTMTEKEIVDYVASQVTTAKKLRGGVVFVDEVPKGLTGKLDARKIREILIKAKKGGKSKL
#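 Purified P. pyralis luciferase, 10 nM final, with Km-level 10 uM D-luciferin and 10 uM ATP in 50 mM Tris acetate pH 7.5, 10 mM Mg acetate, 0.01% Tween-20, 0.05% BSA; 6-point qHTS titration about 60 µM downward; luminescence read.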
# Rab9 prom act: activators of Rab9 promoter; Huh7 Rab9 promoter-luciferase reporter, luminescence, 24 h; Potency, µM (doses to about 9.22 µM), for inactives: top-dose activation, negative = inhibition, hits mostly activators; 2.8% of 320,000 active; further: % of control where 0% means no effect; nearly all actives have a fitted effect of over 60% in size
#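 Luciferase signal after 10 min detection reagent at ambient indicates Rab9 promoter upregulation; stably transfected Huh7 cells were treated 24 h with compound in DMSO at 37 °C, 5% CO2.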
# SMN2 splice enh: enhancers of SMN2 splice variant expression; 2.8% of 210,000 active; AID 1458; HEK293 SMN2-luciferase splicing reporter, luminescence, 30-36 h; Potency, µM (highest dose often 46.1 µM), for inactives: at the top dose activity change, positive = activation, hits mostly activators; further: % of control where 0% means no effect; nearly all actives have a fitted effect of over 55% in size
#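 HEK293 cells carry an SMN2 minigene-luciferase reporter in which exon 7 inclusion puts luciferase in frame. Cells were seeded at 2000 cells/well, attached for 10-12 hours, then exposed to compounds for 30-36 hours at 37C before ONE-Glo luminescence.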
# * marks the source's active call; other numbers are inactive results; ? = inconclusive; · = no result shown; ! = a repeat was not active; [ ] = another dose, or the depositor's remark. This is a sample that favours compounds with a hit; in the whole collection about 7.5% have one here. The call rests on the fitted dose curve; in most records, active means well fitted curve in the direction sought with a large enough effect; inconclusive means small, poorly fitted or top-dose-only effect, or another doubt; inactive means no such curve, though single readings can be large; an effect the other way counts as inactive or inconclusive. Potency means the concentration at half of the fitted maximal effect.
SMILES,NPC1 prom act,ELG1 genotox,Luc counter,FLuc modulator,Rab9 prom act,SMN2 splice enh
Nc1nc(N)nc(-c2cc(O)ccc2O)n1,?,-3%,·,-19%,10%,·
CCN(CC)S(=O)(=O)c1cc(C(=O)N=c2sccn2C)ccc1OC,0%,1%,·,3%,3%,·
Cn1nc(C(F)(F)F)c(/C=N/OC(=O)c2ccccc2)c1Cl,-2%,1%,-1%,?,-7%,-6%
COc1ccc([C@@H]2CNC(=O)C2)cc1OC1CCCC1,·,·,1%,·,·,1%[20.6 µM]
CCOc1ccc(Nc2cc3n(c(=O)n2)CCc2cc(OC)c(OC)cc2-3)cc1,-5%,?,·,13µM*,-1%[1.84 µM],·
Cc1ccccc1NC(=O)Cn1c(=O)n(CCc2ccccc2)c(=O)c2sc3ccccc3c21,·,·,·,0%,·,-7%
Cc1cc(N/N=C/c2ccccc2F)nc(NCc2ccccc2)n1,-1%,-6%,·,15µM*,1%,·
Cc1ccn2cc(CNS(=O)(=O)c3cccs3)nc2c1,16%,8%,·,-19%,28%,·
CCOc1cc(/C=N/Nc2nc(N3CCCC3)nc(N3CCCC3)n2)ccc1O,-5%,-2%,-3%,-15%,1%,-9%
CCOc1cc(/C=N/NC(=O)c2ccc(-c3csc(Nc4ccc(C)cc4)n3)cc2)ccc1OCC(=O)O,3.2µM*,-3%,1%,?,2.8µM*,13µM*
O=C(O)/C=C/C(=O)Nc1cccc2cccnc12,2%,6%,·,?,11%,·
Cc1cc(C)c(C)c(OCC(=O)O/N=C(\N)c2ccncc2)c1,0%,-5%,·,0%,-1%,·
Cc1cc(N/N=C/c2ccc(Cl)cc2)nc(NCc2ccccc2)n1,-3%,-3%,-2%,15µM*,-1%,-30%
Cn1c(-n2c(-c3ccco3)nc3ccccc3c2=O)nc2ccccc21,0%,-1%,-6%,21µM*,-5%,-10%
COc1cc(OC)cc(C(=O)NNC(=S)NC2CC2)c1,1%,-1%,2%,0%,-7%,·
CCOC(=O)c1c(NC(=O)c2cc3ccccc3c(=O)o2)sc2c1CCCC2,·,·,·,0%,·,-2%
O=C(/C=C/c1ccco1)Nc1scc(-c2ccccc2)c1C(=O)O,0.45µM*,?,·,4.8µM*,0.5µM*,·
Cc1ccc(CN(Cc2ccco2)c2cnc(S(C)(=O)=O)nc2C(=O)Nc2ccccc2Br)o1,·,·,·,-6%,·,·
COC(=O)c1cc(-c2ccc(Br)cc2)on1,-1%,1%,1%,8.5µM*,1%,-2%
Cc1cc(=O)[nH]c(SCCOc2ccc3c(c2)CCC3)n1,·,·,-1%,7.6µM*,·,13µM*
C/C(=N\NC(=O)CSc1nc(C)[nH]c1[N+](=O)[O-])c1ccc(F)cc1,24%,-6%,·,15µM*,?,·
COC(=O)c1sccc1NC(=O)Nc1cccc(OC)c1,0%,5%,·,8.5µM*,2%,·
CC1Cc2cc(S(=O)(=O)NCc3ccc(N(C)C)cc3)ccc2N1C(=O)C1CCC1 (centres undefined),·,·,·,-12%,·,·
Cc1ccc(N=Cc2nc(-c3ccc(C)cc3)oc2O)cc1,11%,8%,3%,-10%,16%,·
O=C(N1CCCC1)N1CCN(c2ncnc3c(-c4ccc(Cl)cc4)nsc23)CC1,22%,?,-3%,17µM*,11%,?
SMILES,NPC1 prom act,ELG1 genotox,Luc counter,FLuc modulator,Rab9 prom act,SMN2 splice enh
CCC(C(=O)NCCc1ccccc1)n1nc(C)c2sc3ccccc3c2c1=O (centres undefined),·,·,·,19µM*,·,·
COC(=O)c1cc(-c2ccc(OC)cc2)on1,-1%,1%,-6%,8.5µM*,-7%,·
CCOC(=O)c1cnc(SCc2ccc(C(C)(C)C)cc2)nc1N,11%,10%,-3%,-19%,-4%,-40%
CCCc1ccc(OC(=O)c2ccc(O)cc2Cl)cc1,2µM*,?,1%,2.4µM*,1µM*,?
Cc1ccc(C(=O)Nc2ccc(O)cc2C(=O)O)cc1C,2%,8%,-10%,3.4µM*,-32%,-13%
CC(C)(C)c1ccc(SCCc2ccccn2)cc1,2.2µM*,?,·,3.8µM*,3.2µM*,·
CN1CCN(c2ccc(-c3cccc(NC(=O)COc4ccccc4)c3)nn2)CC1,1.6µM*,2.6µM*,·,1.5µM*,1.6µM*,·
COc1ccccc1/C=C/C=N/NC(=O)c1cc(-c2ccco2)[nH]n1,-3%,-5%,·,17µM*,0%,·
Cc1ccc(NC(=O)c2oc3ccc(S(=O)(=O)N4CCCCCC4)cc3c2C)c(C)c1,·,·,·,0%,·,·
COCCN(C(=O)COC(=O)/C=C/c1ccc2ccccc2n1)c1c(N)n(Cc2ccccc2)c(=O)[nH]c1=O,-4%,-3%,·,?,2%,·
O=C(NNc1nc2ccccc2s1)Nc1ccc(Cl)c(Cl)c1,2%,2%,·,?,-6%,·
COc1ccc(/C=N\NC(=O)C2COc3ccccc3O2)cc1O (centres undefined),-1%,7%,·,24µM*,-3%,·
Cc1ccc(/C=C/c2nnc(-c3ccccc3)o2)cc1,0.89µM*,?,-14%,5.4µM*,1.1µM*,?
O=C(Nc1ccc2c(c1)CCC2)Nc1ccccc1Cl,1.4µM*,2.3µM*,·,1.5µM*,1.8µM*,·
COc1ccc(N/C=C2\CCc3ccccc3C2=O)cc1,0.25µM*,?,11µM*,0.054µM*,0.1µM*,·
COc1cccc([C@@H]2Oc3ccc(Br)cc3C(=O)[C@H]2O)c1,·,·,3%,·,·,?
COc1cc(C(=O)Nc2cc(C)ccc2OCc2cc(=O)n3c(C)csc3n2)cc(OC)c1OC,·,·,·,-1%,·,·
CC(=Nc1ccccc1)c1sc2ccccc2c1O,17%,2.9µM*,-16%,1.5µM*,?,11µM*
Oc1ccccc1/C=N/Nc1nccnc1Cl,-25%,13µM*,?,17µM*,-17%,-86%
COc1ccc(NC(=O)c2csc3c2CCCCC3)c(OC)c1,0%,-3%,3%,?,5%,9%
COc1ccc(NC(=O)CN(c2cc(C)cc(C)c2)S(=O)(=O)c2c(C)noc2C)cc1Cl,·,·,·,-5%,·,4%
Cc1cc(C)c(NC(=O)COc2ccccc2C(=O)Nc2ccc3c(c2)oc2ccccc23)c(C)c1,-4%,13%,14%,13µM*,0%,-4%
COc1ccc(CCNC(=O)CCc2cn(Cc3ccccc3Cl)c3ccccc23)c(OC)c1,·,·,·,-2%,·,·
Cc1ccc(-n2c(C)cc(/C=N/NC(=O)c3ccncc3)c2C)cc1C,-7%,-1%,-3%,8.5µM*,24%,-22%
CCc1ccc(NC(=O)CSc2nc(=O)n(Cc3ccncc3)c3c2CCC3)cc1,·,·,·,0%,·,·
c1ccc(-n2ncc3c2ncn2nc(-c4ccco4)nc32)cc1,3.2µM*,1.6µM*,-9%,0.85µM*,1.1µM*,11µM*

# Bioassay records: PubChem BioAssay, National Center for Advancing Translational Sciences (NCATS)
